PubChem BioAssay (EPA / NIEHS)
Calls of active or inactive are those of the source. The calls were made as follows: active = hit-call score of the fitted dose curve at least 0.9, where 1 is the maximum; inactive = score below 0.9.

Key:
Settings in all cases: mRNA level, 48 h; actives raise or lower the signal
[1] = read-out: Intercellular Adhesion Molecule 1 (ICAM1), ICAM1 (gene 3383); assay: LTEA_HepaRG_ICAM1: Life Technologies and Expression Analysis (LTEA) Assay for Intercellular Adhesion Molecule 1 (ICAM1) using HepaRG (AID 2283507)
Method in brief: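 ICAM1 transcript levels measured by qRT-PCR, normalized to three housekeeping genes (ACTB, GAPDH, POLR2A), after 48 h chemical exposure of HepaRG cells. Duplicate eight-point half-log series from 100 uM in 0.5% DMSO; gain or loss fitted against vehicle.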

[2] = read-out: Insulin-like growth factor-binding protein 1 (IGFBP1), IGFBP1 (gene 3484); assay: LTEA_HepaRG_IGFBP1: Life Technologies and Expression Analysis (LTEA) Assay for Insulin-like growth factor-binding protein 1 (IGFBP1) using HepaRG (AID 2283508)
Method in brief: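 Read-out is qRT-PCR transcript level normalized to three housekeeping genes, fitted in both directions against 0.5% DMSO. Differentiated HepaRG cells received eight half-log concentrations (top 100 uM) in duplicate for 48 h in serum-free induction medium.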

[3] = read-out: Interleukin 6 (IL6), IL6 (gene 3569); assay: LTEA_HepaRG_IL6: Life Technologies and Expression Analysis (LTEA) Assay for Interleukin 6 (IL6) using HepaRG (AID 2283509)
Method in brief: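 HepaRG, ~100,000 cells/well, 48 h pre-culture; serum-free induction medium; cmpd 8-pt half-log from 100 uM, 0.5% DMSO, duplicate, 48 h. Lysis in RLT, TaqMan qRT-PCR; gain or loss vs DMSO.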

[4] = read-out: Interleukin 6 Receptor (IL6R), IL6R (gene 3570); assay: LTEA_HepaRG_IL6R: Life Technologies and Expression Analysis (LTEA) Assay for Interleukin 6 Receptor (IL6R) using HepaRG (AID 2283510)
Method in brief: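 Differentiated HepaRG cells, plated 48 h, then exposed in duplicate for 48 h in serum-free induction medium to 8 half-log concentrations (top 100 uM, 0.5% DMSO). IL6R mRNA measured by TaqMan qRT-PCR, normalized to ACTB/GAPDH/POLR2A; bidirectional fit vs DMSO.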

[5] = read-out: Potassium channel subfamily K member 1 (KCNK1), KCNK1 (gene 3775); assay: LTEA_HepaRG_KCNK1: Life Technologies and Expression Analysis (LTEA) Assay for Potassium channel subfamily K member 1 (KCNK1) using HepaRG (AID 2283511)
Method in brief: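 Gain or loss of KCNK1 mRNA is the read-out, quantified by qRT-PCR against three housekeeping genes after 48 h chemical treatment of human HepaRG liver cells. Concentrations ran from 100 uM downward in half-log steps, vehicle 0.5% DMSO.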

[6] = read-out: Keratin 19 (KRT19), KRT19 (gene 3880); assay: LTEA_HepaRG_KRT19: Life Technologies and Expression Analysis (LTEA) Assay for Keratin 19 (KRT19) using HepaRG (AID 2283512)
Method in brief: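 KRT19 transcript measured by TaqMan qRT-PCR, referenced to three housekeeping genes, after HepaRG cells received test chemicals for 48 h. Eight half-log concentrations, top 100 uM, 0.5% DMSO vehicle; increases and decreases both fitted.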

[7] = read-out: Lipase C (LIPC), LIPC (gene 3990); assay: LTEA_HepaRG_LIPC: Life Technologies and Expression Analysis (LTEA) Assay for Lipase C (LIPC) using HepaRG (AID 2283514)
Method in brief: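 Read-out is LIPC transcript level by TaqMan qRT-PCR, normalized to three housekeeping genes, after 48 h chemical treatment of human HepaRG liver cells. Curves span eight concentrations topping at 100 uM; activity in either direction scored relative to 0.5% DMSO.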

[8] = read-out: Lipoprotein lipase (LPL), LPL (gene 4023); assay: LTEA_HepaRG_LPL: Life Technologies and Expression Analysis (LTEA) Assay for Lipoprotein lipase (LPL) using HepaRG (AID 2283515)
Method in brief: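 Read-out is LPL transcript level by qRT-PCR, normalized to three housekeeping genes and fitted bidirectionally against the DMSO control. Human HepaRG cells received chemicals for 48 h at up to 100 uM.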

[9] = read-out: MicroRNA 122 (MIR122), gene 406906; assay: LTEA_HepaRG_MIR122: Life Technologies and Expression Analysis (LTEA) Assay for MicroRNA 122 (MIR122) using HepaRG (AID 2283516); also: the transcript read is the microRNA miR-122
Method in brief: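 Differentiated human HepaRG cells in serum-free induction medium exposed 48 h to 8 half-log concentrations from 100 uM in 0.5% DMSO, duplicate. MIR122 quantified by Fluidigm TaqMan qRT-PCR, normalised to ACTB, GAPDH, POLR2A; fold change fitted bidirectionally versus DMSO.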

[10] = read-out: matrix metalloproteinase-10 (MMP10), MMP10 (gene 4319); assay: LTEA_HepaRG_MMP10: Life Technologies and Expression Analysis (LTEA) Assay for matrix metalloproteinase-10 (MMP10) using HepaRG (AID 2283517)
Method in brief: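 Gain or loss of MMP10 mRNA is fitted relative to the 0.5% DMSO vehicle. The human hepatic line HepaRG receives a 48-hour serum-free exposure, in duplicate, with a maximum concentration of 100 uM.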

MYC, MYC (gene 4609) = assay: LTEA_HepaRG_MYC: Life Technologies and Expression Analysis (LTEA) Assay for MYC using HepaRG (AID 2283518)
Method in brief: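 MYC transcript changes, up or down relative to 0.5% DMSO, from TaqMan qRT-PCR normalized to three housekeeping genes. Human HepaRG cultures received chemicals for 48 h at eight half-log concentrations up to 100 uM, in duplicate.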

[11] = read-out: matrix metalloproteinase-3 (MMP3), MMP3 (gene 4314); assay: LTEA_HepaRG_MMP3: Life Technologies and Expression Analysis (LTEA) Assay for matrix metalloproteinase-3 (MMP3) using HepaRG (AID 2283519)
Method in brief: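 HepaRG, human; 48 h dosing, 8 conc. (max 100 uM, half-log), duplicate, 0.5% DMSO. Readout: MMP3 transcript by Fluidigm TaqMan qRT-PCR, ACTB/GAPDH/POLR2A-normalised. Gain or loss fitted vs DMSO.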

[12] = read-out: Paternally Expressed 10 (PEG10), PEG10 (gene 23089); assay: LTEA_HepaRG_PEG10: Life Technologies and Expression Analysis (LTEA) Assay for Paternally Expressed 10 (PEG10) using HepaRG (AID 2283520)
Method in brief: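 Differentiated HepaRG cells exposed 48 h in serum-free induction medium to eight half-log concentrations topping at 100 uM, 0.5% DMSO, in duplicate. PEG10 mRNA quantified by TaqMan qRT-PCR, normalized to ACTB, GAPDH and POLR2A; bidirectional fit versus DMSO.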

[13] = read-out: Protein phosphatase 2A (PPP2R4), PTPA (gene 5524); assay: LTEA_HepaRG_PPP2R4: Life Technologies and Expression Analysis (LTEA) Assay for Protein phosphatase 2A (PPP2R4) using HepaRG (AID 2283522)
Method in brief: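 Differentiated human HepaRG cells in serum-free induction medium were exposed 48 h to 8 concentrations (top 100 µM, half-log steps, duplicate) in 0.5% DMSO. PPP2R4 mRNA was measured by TaqMan qRT-PCR, normalised to ACTB, GAPDH and POLR2A, and fitted bidirectionally versus DMSO.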

[14] = read-out: Phosphatase and tensin (PTEN), PTEN (gene 5728); assay: LTEA_HepaRG_PTEN: Life Technologies and Expression Analysis (LTEA) Assay for Phosphatase and tensin (PTEN) using HepaRG (AID 2283523)
Method in brief: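 Read-out is PTEN transcript level by multiplexed TaqMan qRT-PCR after 48 h chemical treatment of human HepaRG cultures in serum-free induction medium. Concentrations spanned 100 uM downward in half-log steps, 0.5% DMSO throughout; activity fitted in both directions against vehicle.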

[15] = read-out: solute carrier (SLC22A1), SLC22A1 (gene 6580); assay: LTEA_HepaRG_SLC22A1: Life Technologies and Expression Analysis (LTEA) Assay for solute carrier (SLC22A1) using HepaRG (AID 2283524)
Method in brief: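 HepaRG (human liver line), 48 h dosing in serum-free induction medium; 8 conc., half-log down from 100 uM, 0.5% DMSO vehicle, duplicates. Endpoint: SLC22A1 mRNA, qRT-PCR, housekeeping-normalized; gain/loss fit vs DMSO.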

[16] = read-out: NAD(P)H dehydrogenase [quinone] 1 (NQO1), NQO1 (gene 1728); assay: LTEA_HepaRG_NQO1: Life Technologies and Expression Analysis (LTEA) Assay for NAD(P)H dehydrogenase [quinone] 1 (NQO1) using HepaRG (AID 2283526)
Method in brief: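 Differentiated human HepaRG cells in serum-free induction medium, dosed in duplicate for 48 h at 8 half-log concentrations up to 100 uM in 0.5% DMSO. NQO1 mRNA by qRT-PCR normalized to ACTB, GAPDH, POLR2A; bidirectional fit versus DMSO baseline.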

[17] = read-out: JUN Transcription Factor, JUN (gene 3725); assay: LTEA_HepaRG_JUN: Life Technologies and Expression Analysis (LTEA) Assay for JUN Transcription Factor using HepaRG (AID 2283513)
Method in brief: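 HepaRG cells, 48 h post-plating, exposed 48 h in serum-free induction medium to 8-point half-log series (top 100 uM, 0.5% DMSO), duplicate; mRNA by qRT-PCR (TaqMan, Fluidigm), normalized to ACTB/GAPDH/POLR2A; bidirectional fit vs DMSO.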

[18] = read-out: Nuclear factor NF-kappa-B p105 subunit (Homo sapiens) (UniProt P19838); assay: LTEA_HepaRG_NFKB1: Life Technologies and Expression Analysis (LTEA) Assay for Nuclear Factor Kappa B Subunit 1 (NFKB1) using HepaRG (AID 2283521)
Method in brief: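 HepaRG, 48 h exposure; 8-pt half-log series from 100 uM in 0.5% DMSO; duplicates. Readout: NFKB1 mRNA by qRT-PCR (Fluidigm arrays), housekeeping-normalized. Gain/loss fit vs DMSO baseline.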

[19] = read-out: Pyruvate Dehydrogenase Kinase 4 (PDK4), PDK4 (gene 5166); assay: LTEA_HepaRG_PDK4: Life Technologies and Expression Analysis (LTEA) Assay for Pyruvate Dehydrogenase Kinase 4 (PDK4) using HepaRG (AID 2283525)
Method in brief: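 In this multiplexed human HepaRG expression assay, cells are treated 48 h with test chemicals across an eight-point range starting at 100 uM. PDK4 mRNA changes, normalized to ACTB/GAPDH/POLR2A, are fitted in both directions relative to vehicle.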

Measured: AC50

Sequence of Nuclear factor NF-kappa-B p105 subunit (Homo sapiens) (P19838 whole entry, looked up): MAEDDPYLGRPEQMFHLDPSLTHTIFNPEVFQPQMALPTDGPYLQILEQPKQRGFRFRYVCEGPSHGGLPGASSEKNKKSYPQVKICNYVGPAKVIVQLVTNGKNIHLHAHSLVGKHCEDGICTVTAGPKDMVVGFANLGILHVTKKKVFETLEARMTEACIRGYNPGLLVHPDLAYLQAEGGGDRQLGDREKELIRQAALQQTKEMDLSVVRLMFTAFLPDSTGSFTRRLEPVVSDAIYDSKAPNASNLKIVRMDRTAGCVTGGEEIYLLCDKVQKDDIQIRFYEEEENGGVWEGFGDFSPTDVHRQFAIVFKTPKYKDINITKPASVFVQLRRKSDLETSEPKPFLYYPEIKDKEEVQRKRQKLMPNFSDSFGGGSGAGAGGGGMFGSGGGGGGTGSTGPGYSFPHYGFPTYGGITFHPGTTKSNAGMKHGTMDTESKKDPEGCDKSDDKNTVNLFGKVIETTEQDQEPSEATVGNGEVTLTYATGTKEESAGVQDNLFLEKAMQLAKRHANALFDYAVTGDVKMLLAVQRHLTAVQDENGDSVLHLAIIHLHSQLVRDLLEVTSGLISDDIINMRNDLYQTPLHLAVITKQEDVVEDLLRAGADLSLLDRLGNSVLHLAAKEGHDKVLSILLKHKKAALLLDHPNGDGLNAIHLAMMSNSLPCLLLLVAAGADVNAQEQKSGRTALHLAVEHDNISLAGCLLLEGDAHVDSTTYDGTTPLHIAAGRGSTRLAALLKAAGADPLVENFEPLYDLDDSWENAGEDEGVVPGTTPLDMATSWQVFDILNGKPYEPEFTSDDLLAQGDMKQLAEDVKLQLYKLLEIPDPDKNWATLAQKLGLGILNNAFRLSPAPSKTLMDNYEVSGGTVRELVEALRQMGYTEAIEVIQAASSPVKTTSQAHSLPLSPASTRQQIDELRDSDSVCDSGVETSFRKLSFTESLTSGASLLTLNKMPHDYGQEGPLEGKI

S=C([S-])NCCNC(=S)[S-].[Mn+2]
active: [1] 6.29 µM | [2] 0.194 µM | [3] 5.31 µM | [4] 3.93 µM | [6] 10 µM | [7] 7.28 µM | [8] 3.29 µM | [9] 2.03 µM | MYC, MYC (gene 4609) 8.74 µM | [12] 0.302 µM | [13] 5.29 µM | [14] 4.48 µM | [15] 2.8 µM
inactive: [5] | [10] | [11] | [16]

CSC(=O)c1cccc2nnsc12
inactive: [1] | [2] | [3] | [4] | [5] | [6] | [17] | [7] | [8] | [9] | [10] | MYC, MYC (gene 4609) | [11] | [12] | [13] | [14] | [15] | [16]

CCCOC(=O)NCCCN(C)C
inactive: [1] | [2] | [3] | [4] | [5] | [6] | [17] | [7] | [8] | [9] | [10] | MYC, MYC (gene 4609) | [11] | [12] | [13] | [14] | [15] | [16]

C#C[C@]1(O)CC[C@H]2[C@@H]3CCC4=CC(=O)CC[C@@H]4[C@H]3CC[C@@]21CC
active: [3] 0.0379 µM | [12] 2.38 µM
inactive: [1] | [2] | [4] | [6] | [17] | [7] | [8] | [9] | [10] | MYC, MYC (gene 4609) | [11] | [18] | [13] | [14] | [15] | [16]

COC(=O)CSc1cc(N=c2sc(=O)n3n2CCCC3)c(F)cc1Cl
inactive: [1] | [2] | [3] | [4] | [5] | [6] | [17] | [7] | [8] | [9] | [10] | MYC, MYC (gene 4609) | [11] | [12] | [13] | [14] | [15] | [19] | [16]

COC(=O)c1ccc(I)cc1S(=O)(=O)NC(=O)Nc1nc(C)nc(OC)n1
inactive: [1] | [2] | [3] | [4] | [5] | [6] | [17] | [7] | [8] | [9] | [10] | MYC, MYC (gene 4609) | [11] | [12] | [13] | [14] | [15] | [16]

C=CCOC(Cn1ccnc1)c1ccc(Cl)cc1Cl (stereo unspecified)
inactive: [14]
active: [1] 13.2 µM | [2] 30 µM | [3] 73.7 µM | [4] 12.7 µM | [5] 50 µM | [6] 12.3 µM | [17] 75.5 µM | [7] 33 µM | [8] 13.7 µM | [9] 20.5 µM | [10] 34.4 µM | MYC, MYC (gene 4609) 36 µM | [11] 75.2 µM | [12] 28.4 µM | [13] 87.5 µM | [15] 31.3 µM | [16] 50 µM
